Experimental data reported in PubChem BioAssay (EPA / NIEHS).
Calls of active or inactive are those of the source. How the source made its calls: active means hit-call score of the fitted dose curve at least 0.9, where 1 is the maximum; inactive means score below 0.9.

Columns and labels:
Settings in all cases: mRNA level, 48 h; actives raise or lower the signal
[1] = read-out: ABC Transporter (ABCC3), ABCC3 (gene 8714); experiment: LTEA_HepaRG_ABCC3: Life Technologies and Expression Analysis (LTEA) Assay for ABC Transporter (ABCC3) using HepaRG (AID 2283462)
In short: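 HepaRG cells in serum-free induction medium were exposed for 48 h in duplicate to 8-point half-log concentrations topping at 100 uM in 0.5% DMSO. ABCC3 mRNA was measured by qRT-PCR normalized to ACTB, GAPDH and POLR2A, with bidirectional fitting versus DMSO.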

[2] = read-out: ABC Transporter (ABCB11), ABCB11 (gene 8647); experiment: LTEA_HepaRG_ABCB11: Life Technologies and Expression Analysis (LTEA) Assay for ABC Transporter (ABCB11) using HepaRG (AID 2283463)
In short: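 Using HepaRG cultures held in 0.5% DMSO, chemicals were tested at half-log dilutions from 100 uM for 48 h. Induction or suppression of ABCB11 mRNA, normalized to ACTB, GAPDH and POLR2A, was fitted bidirectionally against vehicle.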

[3] = read-out: ABC Transporter (ABCC2), ABCC2 (gene 1244); experiment: LTEA_HepaRG_ABCC2: Life Technologies and Expression Analysis (LTEA) Assay for ABC Transporter (ABCC2) using HepaRG (AID 2283464)
In short: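 HepaRG cells were plated 48 h, switched to serum-free induction medium, then exposed in duplicate for 48 h to 8 concentrations (top 100 uM, half-log steps, 0.5% DMSO). ABCC2 mRNA was measured by qRT-PCR normalized to ACTB/GAPDH/POLR2A; bidirectional fitting versus DMSO.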

[4] = read-out: Broad substrate specificity ATP-binding cassette transporter ABCG2 (Homo sapiens) (UniProt Q9UNQ0); experiment: LTEA_HepaRG_ABCG2: Life Technologies and Expression Analysis (LTEA) Assay for ABC Transporter (ABCG2) using HepaRG (AID 2283465)
In short: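 Gene expression of ABCG2 in HepaRG liver cells is quantified by qRT-PCR following 48 h exposure across an eight-point series topping at 100 uM. Values come from bidirectional fitting relative to DMSO vehicle.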

[5] = read-out: ATP-citrate lyase (ACLY), ACLY (gene 47); experiment: LTEA_HepaRG_ACLY: Life Technologies and Expression Analysis (LTEA) Assay for ATP-citrate lyase (ACLY) using HepaRG (AID 2283466)
In short: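 ACLY expression changes in human HepaRG liver cells are quantified by qRT-PCR after 48 h exposure to test chemicals (maximum 100 uM, half-log steps). Values are fitted in both directions relative to 0.5% DMSO vehicle.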

[6] = read-out: Peroxisomal acyl-coenzyme A oxidase 1 (ACOX1) gene, ACOX1 (gene 51); experiment: LTEA_HepaRG_ACOX1: Life Technologies and Expression Analysis (LTEA) Assay for Peroxisomal acyl-coenzyme A oxidase 1 (ACOX1) gene using HepaRG (AID 2283467)
In short: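 Human HepaRG hepatic cultures, 48 h treatment with test chemicals up to 100 uM. ACOX1 expression read by qRT-PCR relative to 0.5% DMSO vehicle.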

[7] = read-out: Alkaline Phosphatase, Placental (ALPP) gene, ALPP (gene 250); experiment: LTEA_HepaRG_ALPP: Life Technologies and Expression Analysis (LTEA) Assay for Alkaline Phosphatase, Placental (ALPP) gene using HepaRG (AID 2283468)
In short: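 Differentiated human HepaRG cells were plated and cultured 48 h, then exposed in duplicate for 48 h in serum-free induction medium to eight half-log concentrations from 100 uM in 0.5% DMSO. ALPP mRNA was measured by TaqMan qRT-PCR, normalized to ACTB, GAPDH, POLR2A.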

[8] = read-out: Bcl-2 (BAD) gene, BAD (gene 572); experiment: LTEA_HepaRG_BAD: Life Technologies and Expression Analysis (LTEA) Assay for Bcl-2 (BAD) gene using HepaRG (AID 2283469)
In short: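 Activity values reflect up- or down-regulation of BAD mRNA in human HepaRG hepatic cells treated 48 h in serum-free medium, with eight-point half-log dosing capped at 100 uM and 0.5% DMSO vehicle.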

[9] = read-out: Bcl-2 (BAX) gene, BAX (gene 581); experiment: LTEA_HepaRG_BAX: Life Technologies and Expression Analysis (LTEA) Assay for Bcl-2 (BAX) gene using HepaRG (AID 2283470)
In short: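 Cells were thawed, plated for 48 h, moved to serum-free induction medium and dosed for 48 h (highest concentration 100 uM, half-log steps, 0.5% DMSO). Total RNA was then analysed for BAX expression by qRT-PCR.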

[10] = read-out: adenosine kinase (ADK) gene, ADK (gene 132); experiment: LTEA_HepaRG_ADK: Life Technologies and Expression Analysis (LTEA) Assay for adenosine kinase (ADK) gene using HepaRG (AID 2283471)
In short: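 HepaRG (human liver), 48 h chemical exposure, 8-pt half-log series, top 100 uM, 0.5% DMSO vehicle. Readout: ADK mRNA by qRT-PCR vs housekeeping genes; bidirectional curve fit relative to DMSO baseline.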

Measured: AC50

Sequence of Broad substrate specificity ATP-binding cassette transporter ABCG2 (Homo sapiens) (Q9UNQ0 whole entry, looked up): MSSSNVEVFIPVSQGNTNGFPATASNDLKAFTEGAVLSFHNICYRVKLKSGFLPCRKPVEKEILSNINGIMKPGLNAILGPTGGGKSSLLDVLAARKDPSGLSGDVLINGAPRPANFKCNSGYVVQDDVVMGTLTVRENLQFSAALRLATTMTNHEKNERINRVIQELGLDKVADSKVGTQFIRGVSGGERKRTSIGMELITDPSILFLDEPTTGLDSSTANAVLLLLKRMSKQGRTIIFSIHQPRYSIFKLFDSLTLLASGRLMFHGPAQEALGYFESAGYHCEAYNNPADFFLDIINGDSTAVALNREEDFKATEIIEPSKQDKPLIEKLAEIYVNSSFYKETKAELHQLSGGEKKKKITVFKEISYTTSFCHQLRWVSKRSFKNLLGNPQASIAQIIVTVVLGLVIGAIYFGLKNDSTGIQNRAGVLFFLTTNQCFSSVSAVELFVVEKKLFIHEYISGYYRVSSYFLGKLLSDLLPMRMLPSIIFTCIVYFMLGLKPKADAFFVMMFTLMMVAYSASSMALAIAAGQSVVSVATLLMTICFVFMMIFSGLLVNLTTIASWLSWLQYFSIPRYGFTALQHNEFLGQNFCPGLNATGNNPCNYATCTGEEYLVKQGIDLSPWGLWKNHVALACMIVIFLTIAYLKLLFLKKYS

O=C(O)C1(c2ccc3c(c2)OC[C@H](Cc2ccc(-c4ccccc4)cc2)[C@H]3O)CCCC1
active: [1] 75.7 µM | [5] 82.4 µM | [6] 91.7 µM | [9] 66.2 µM
inactive: all other assays above

O=C(N[C@H]1CN2CCC1CC2)c1ccc2c(c1)OCCO2
inactive: all assays above

CC(C)(C)c1ccccc1O
inactive: all assays above

Cc1cc(C)cc(C)c1
inactive: all assays above

CC(C)O.CC(C)O.OCCN(CCO)CCO.OCCN(CCO)CCO.[Ti]
inactive: all assays above

N#Cc1cccnc1
inactive: all assays above

Clc1cccc(Cl)c1
inactive: all assays above
